From PubChem BioAssay AID1578 (Sanford-Burnham Center for Chemical Genomics, 2009) come the findings set out here.

Hit rate of the full screen: of about 290,000 compounds, about 3,000 (1%) were called active. Rule as the data show it: active = inhibition mostly above about 36% (no sharp cut-off); inactive = mostly below about 34%. The list comes from a sample in which actives are over-represented; it also holds similar structures and randomly drawn compounds.

This assay in a line: inhibition of NOD1-driven NF-kB reporter – cell-based, luminescence, uHTS, primary screen (AID 1578).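 Also: HEK-293T reporter cells stimulated with the NOD1 agonist gamma-tri-DAP.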 The following applies: NOD1-driven NF-kB luciferase reporter cells, at 4 µM, stronger effect = higher value. Background: A reporter such as luciferase makes a cellular process visible.
Turning to `CCC1CCCCN1S(=O)(=O)c1ccc(S(=O)(=O)N(Cc2cccs2)C2CC2)cc1` (configuration not stated), the inhibition was 7.6% (inactive).

Regarding `COc1ccc(OCC(=O)NCCCn2ccnc2)cc1`, the inhibition is 9.1% (inactive).

On to `Cc1ccccc1C(=O)NC(=S)N(CCO)Cc1ccccc1`, for which the inhibition is -10.6% (inactive).

With `O=C(Nc1ccc(S(=O)(=O)N2CCCC2)cc1)c1cc(=O)c2ccccc2o1`, the inhibition is -3.6% (inactive).

As to `COc1ccc(Nc2nc3ccccc3nc2NS(=O)(=O)c2cccs2)cc1`, the inhibition was 39.2% (inactive).

In the case of `CCOC(=O)CNc1cccc(C(F)(F)F)c1`, the inhibition is -35.5% (inactive).

For the compound `Nc1nc(Nc2ccc(Cl)cc2)nc2ccccc12`, the inhibition was 24.4% (inactive).

For the compound `COc1cc2c3nnc(-c4ccc(F)cc4)c-3cn(Cc3ccc(C)cc3)c2cc1OC`, the inhibition was -31.5% (inactive).

For `O=C(/C(N=Nc1cccc(C(F)(F)F)c1)=C(/O)c1cccs1)C(F)(F)F`, the inhibition is 58.5% (active).

For the compound `COc1ccccc1C(=O)O/N=C(\N)c1ccccn1`, the inhibition was -10% (inactive).

As to `Cc1ccc(NC(=O)CC2SC(=NC3CCCCC3)NC2=O)cc1` (configuration not stated), the inhibition was -23.2% (inactive).

In the case of `Cc1cc(C)c(C)c(S(=O)(=O)N2CCCCC2C(=O)O)c1C` (configuration not stated), the inhibition was 0.3% (inactive).

As for `COc1ccc(OCCC(=O)OCC(=O)NC(=O)NC(C)C)cc1`, the inhibition was -3.2% (inactive).

Consider `COc1ccc(NC(=O)Nc2cccc3ccccc23)cc1S(N)(=O)=O`, for which the inhibition is 25.8% (inactive).

On to `COc1cccc(C(=O)N2CCC(n3nccc3NC(=O)CCOc3ccccc3)CC2)c1`, for which the inhibition is -25.4% (inactive).

For the compound `Cc1ccc(C)c(OC(=O)c2ccncc2)c1`, the inhibition is 54.5% (active).

On to `CCCN1C=CC(=C2C(=O)c3ccccc3C2=O)C=C1`, for which the inhibition was 97.9% (inactive).

In the case of `CCn1cc(Br)c(C(=O)Nc2sc3c(c2C(N)=O)CCCC3)n1`, the inhibition is -18.1% (inactive).

With `CC/C=C/C(=O)N1CC2(CC(c3cccc(NC(=O)CC(c4ccccc4)c4ccccc4)c3)=NO2)C[C@@H]1C(N)=O` (some centres not stated), the inhibition is -0.2% (inactive).

As to `CCOC(=O)Cn1nnnc1CN(Cc1ccc(OC)cc1)Cc1cc2cc(C)cc(C)c2[nH]c1=O`, the inhibition is -21.1% (inactive).

In the case of `CCOC(=O)C(=Cc1cc(=O)c(OC)co1)C(=O)OCC`, the inhibition was -12.3% (inactive).

`Cc1cccc(N/C(=N/S(=O)(=O)c2ccccc2)c2ccccc2)n1`: the inhibition is -38% (inactive).

As to `CCCCn1c(Oc2ccc(C(=O)OC)cc2)nc2c1c(=O)n(C)c(=O)n2C`, the inhibition was 9.2% (inactive).

With `CC(NC(=O)c1cnc2ccccc2n1)c1ccccc1` (configuration not stated), the inhibition is 78.3% (active).

For `COc1cc(SC)ccc1C(=O)Nc1nc(C)cc(C)n1`, the inhibition is -19.1% (inactive).

As for `CCc1nc(CN2CCN(c3ccc(C(F)(F)F)cn3)CC2)c(C)[nH]1`, the inhibition is -4.8% (inactive).

For the compound `Cn1nnnc1N=N/C(=N/Nc1ccccc1)c1ccccc1`, the inhibition was -8.4% (inactive).

Regarding `Nc1ccc(Nc2ccccc2N)cc1`, the inhibition was 2.7% (inactive).

Regarding `Cc1cccc(C(=O)NC(=S)NCc2cccnc2)c1`, the inhibition was -31.1% (inactive).

As for `Cc1ccc(CNC(=O)Cc2ccc(-n3cccc3)cc2)cc1`, the inhibition is -32.1% (inactive).

`Cc1ccccc1Oc1ncnc(N)c1[N+](=O)[O-]`: the inhibition was 4.6% (inactive).

As for `CCOC(=O)c1c(CSc2ccc(C)cc2)n(C)c2cc(Br)c(O)c(CN(C)C)c12`, the inhibition was -29.9% (inactive).

For the compound `Cc1cc(C)c(C#N)c(SCC(=O)c2ccccc2)n1`, the inhibition is -26.8% (inactive).

On to `CC1=C(C(=O)OCc2ccccc2)C(c2ccccc2Cl)NC(=O)N1CCCC(=O)O` (configuration not stated), for which the inhibition is 17.1% (inactive).

Turning to `O=C(c1cccc(S(=O)(=O)N2CCc3ccccc3C2)c1)N1CCN(c2ccc(O)cc2)CC1`, the inhibition was -37.3% (inactive).

For the compound `CN(C)c1ccc(/C=N/Nc2nncc3ccccc23)cc1`, the inhibition is 15% (inactive).

For `O=C(CCCC1=NS(=O)(=O)c2ccccc2N1)Nc1ccccc1`, the inhibition is -7.6% (inactive).

Consider `COC(=O)c1c(C)oc(C)c1S(=O)(=O)NCc1ccc(OC)cc1`, for which the inhibition is -3.5% (inactive).

In the case of `COc1cccc(CNC(=O)N2CCN(S(=O)(=O)c3ccc(Cl)cc3)CC2)c1`, the inhibition was 12.4% (inactive).

For the compound `Cc1cc(C(=O)N2CCN(Cc3ccccc3)CC2)ccc1[N+](=O)[O-]`, the inhibition was 0.5% (inactive).

On to `CC(=O)N1[C@H](Cc2ccccc2)C=C[C@]1(C)C(=O)NCCN1CCOCC1`, for which the inhibition is 22.4% (inactive).

Regarding `CCCCCc1ccc(-c2ccc(/C=C/C(N)=O)cc2)nc1`, the inhibition is -38.2% (inactive).

As to `COc1ccc(CCNC(=O)c2oc3ccc(OC)cc3c2C)cc1`, the inhibition is -13.3% (inactive).

On to `O=C(O)CCC(=O)N1N=C(c2ccco2)CC1c1cccs1` (configuration not stated), for which the inhibition is -15.2% (inactive).

Consider `CCOC(=O)N1CCN(Cc2cc(Cl)c3cccnc3c2O)CC1`, for which the inhibition was -1.5% (inactive).

For `COc1cc(S(=O)(=O)NCc2ccncc2)c(OC)cc1C`, the inhibition is -15.2% (inactive).

On to `CC1Cc2ccccc2N1C(=O)CSc1nnc2c(n1)[nH]c1ccc(F)cc12` (configuration not stated), for which the inhibition is 48.5% (active).

Take `CSc1ccc(OC2CCCCC2NS(=O)(=O)c2ccccc2)cc1` (configuration not stated): the inhibition is -17% (inactive).

For `COc1ccc(-n2cc(CNC3CCN(C)CC3)c(-c3cccc(F)c3)n2)cc1`, the inhibition is 14.5% (inactive).

For the compound `Cc1ccc(CSC2=NCCN2C(=O)C(C)Oc2ccccc2)cc1` (configuration not stated), the inhibition was -38.3% (inactive).

For the compound `COc1ccc(/C=N/NC(=O)CCOc2ccccc2C)cc1OC`, the inhibition was 62.5% (active).

For the compound `NNC(=O)c1csc(COc2cc(Cl)cc(Cl)c2)n1`, the inhibition was -9.6% (inactive).

On to `CC(C)(C)n1ncc(Oc2ccccc2[N+](=O)[O-])c(Cl)c1=O`, for which the inhibition is 12.6% (inactive).

On to `Cc1nc2ccccn2c1C(=O)N=Nc1c(O)[nH]c2ccccc12`, for which the inhibition is 11.6% (inactive).

In the case of `COC(=O)c1ccc(CSc2n[nH]c(-c3ccccc3)n2)o1`, the inhibition was -16.9% (inactive).

On to `O=C(CSc1nnc(-c2ccccc2Br)o1)Nc1cccc2ccccc12`, for which the inhibition is -22.5% (inactive).

As for `Cc1ccc2c(c1)N(CCCC(=O)NCCCN1CCCC1=O)C(=O)CO2`, the inhibition is -14.9% (inactive).

For the compound `COC(=O)c1cc(C)sc1NC(=O)CCCC(=O)O`, the inhibition is -19.8% (inactive).

Turning to `COc1ccccc1OCc1n[nH]c(=S)n1Cc1ccccc1`, the inhibition is -18.7% (inactive).

Consider `Cc1cccc(-n2c(SCc3cc(=O)n4c(C)cccc4n3)nc3[nH]ncc3c2=O)c1`, for which the inhibition is -6.2% (inactive).

With `COCCNC(=O)c1cc(Sc2nnc(C)s2)nc2ccccc12`, the inhibition was -10.4% (inactive).

`c1ccc(Sc2cccc3ccccc23)c(CNC2=NCCN2)c1`: the inhibition is -31.1% (inactive).

For the compound `O=C(NC(=S)Nc1nc(-c2cccc([N+](=O)[O-])c2)cs1)c1cc(Cl)ccc1Cl`, the inhibition was 13.4% (inactive).

As for `O=C(O)c1ccc(/C=C(\c2nc3ccccc3[nH]2)c2nc3ccccc3s2)cc1`, the inhibition is 4.6% (inactive).

Turning to `COc1ccccc1Nc1ncnc2sccc12`, the inhibition was -5.2% (inactive).

As to `Cc1ccc(NS(=O)(=O)c2cc(NC(=O)c3cc(=O)[nH]c(=O)[nH]3)ccc2Cl)c(C)c1`, the inhibition was 12.4% (inactive).

Regarding `Cc1nn2c3ccccc3n(CC(=O)c3cccs3)c2nc1=O`, the inhibition is 19.3% (inactive).

For `CCOC(=O)N1CCC(Nc2c(Nc3cccc(CC)c3)c(=O)c2=O)CC1`, the inhibition is 18.1% (inactive).

As for `Cc1cc(NC(=O)CCCS(=O)(=O)c2nc(-c3cccs3)cc(C(F)(F)F)n2)no1`, the inhibition is 91% (active).

Consider `COc1ccc(-c2cc(NCCc3ccncc3)n3ncnc3n2)cc1`, for which the inhibition was 2.6% (inactive).

On to `COc1ccc(CNS(=O)(=O)c2ccc(OC)cc2)cc1`, for which the inhibition is -1.2% (inactive).

As for `COc1cccc2c1C(=O)c1c(O)c3c(c(O)c1C2=O)C[C@@](O)(C(=O)CO)C[C@@H]3O[C@H]1C[C@H](N)[C@H](O)[C@H](C)O1`, the inhibition was 78.6% (active).

In the case of `Cc1cccc(Nc2ccc3nonc3c2[N+](=O)[O-])c1C`, the inhibition is -9.3% (inactive).

With `CSc1ccc(S(=O)(=O)N2CCC(C(=O)NCCN3CCOCC3)CC2)cc1`, the inhibition is -17.3% (inactive).

As for `CCOC(=O)c1cc(C(=O)c2cc(Br)ccc2O)coc1=N`, the inhibition is -15.1% (inactive).

For `c1csc(-c2nnc(N3CCOCC3)c3ccccc23)c1`, the inhibition was 2.4% (inactive).

With `Cc1[nH]c(=S)c(C#N)c(-c2ccco2)c1C(=O)N(C)C`, the inhibition was -29.8% (inactive).

For the compound `CC(C)(C)C1=NN(c2ccc([N+](=O)[O-])cc2)C(c2ccccc2)C1` (configuration not stated), the inhibition was -37.3% (inactive).

In the case of `O=S(=O)(c1ccccc1)N(Cc1ccccc1)c1ccccn1`, the inhibition is -18.3% (inactive).

Regarding `O=[N+]([O-])c1ccc(Nc2ccc(F)cc2)cc1`, the inhibition was -11.9% (inactive).

Turning to `Nc1nc(-c2ccc(F)cc2)cc(C(F)(F)F)n1`, the inhibition is 9.6% (inactive).

On to `O=C(Cc1cccs1)Nc1nc2c(ccc3ccccc32)s1`, for which the inhibition is 35.8% (active).

For `COc1ccccc1-c1cn[nH]c1-c1ccc(OCc2ccccc2F)cc1O`, the inhibition is 0% (inactive).

With `CN(C(=O)CCl)C1CCCc2ccccc21` (configuration not stated), the inhibition was 55.5% (active).

Consider `CC(C)c1cccc(C(C)C)c1NC(=O)c1ccccc1`, for which the inhibition is -17.6% (inactive).

As for `COc1cccc(-c2nc(C(=O)NCC3CCCO3)cc3c2[nH]c2ccccc23)c1` (configuration not stated), the inhibition was 51.4% (inactive).

With `O=C(O)c1cccc(Nc2ncnc3ccc(Br)cc23)c1`, the inhibition is -10.3% (inactive).

Consider `Fc1ccccc1/C=N/Nc1nc2ccccc2o1`, for which the inhibition was -1.1% (inactive).

As for `Cc1cc(C)nc(NC(=O)Cc2ccc([N+](=O)[O-])cc2)c1`, the inhibition is -15.5% (inactive).

`Cc1ccccc1NC(=O)CSc1nc(N)c2c3c(sc2n1)CSC(C)(C)C3`: the inhibition was -19.5% (inactive).

As to `C=C(C)c1cccc(C(C)(C)NC(=O)Nc2cc(C)ccc2OC)c1`, the inhibition is -33% (inactive).

Turning to `Oc1[nH]c2ccccc2c1C=Nc1ccc2c(c1)OCO2`, the inhibition was 14.2% (inactive).

Take `Fc1ccc(-c2ccc(/C=N\n3cnnc3)o2)cc1Cl`: the inhibition was 1.3% (inactive).

In the case of `COc1cc(CN2CCCN(C)CC2)cc([N+](=O)[O-])c1O`, the inhibition was -23.1% (inactive).

`Cc1nc2sc(C(c3ccc(F)cc3)N3CCOCC3)c(O)n2n1` (configuration not stated): the inhibition was 0.4% (inactive).

As to `Cc1ccc(NC(=O)C2CCN(S(=O)(=O)c3ccc4c(c3)NC(=O)C(C)S4)CC2)cc1C` (configuration not stated), the inhibition was 6.5% (inactive).

For the compound `CCCCn1c(O)c(N=NC(=O)c2ccncc2)c2cc(Br)ccc21`, the inhibition is 46.8% (inactive).

The inhibition is the drop in the measured response relative to a control, in per cent.
